Source: PubChem BioAssay (Tox21)
Results filed as inconclusive are left out. Active and inactive are the calls of the source. Unless noted, calls follow the shape of the full dose curve.

Key:
[1] = Nuclear factor erythroid 2-related factor 2/antioxidant responsive element (Nrf2/ARE) small molecule agonists: qHTS cell viability counter screen in human keratinocytes (AID 1919968; active = well fitted cell-killing curve with a large enough effect in the repeat runs; also: nearly all actives have a fitted effect of over 55% in size; also: potency is read from the fitted curve at half-maximal effect)
Outline: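 Stably transfected HaCaT (KeratinoSens), 1,500/well. Test agents in DMSO were applied for 23 h, 37 C/5% CO2. CellTiter-Fluor was incubated 1 h before the fluorescence read.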

[2] = Nuclear factor erythroid 2-related factor 2/antioxidant responsive element (Nrf2/ARE) small molecule agonists: luciferase reporter gene qHTS assay in human keratinocytes (AID 1919969); also: nearly all actives have a fitted effect of over 35% in size
[3] = molecular target: Gonadotropin-releasing hormone receptor (Homo sapiens) (UniProt P30968); experiment: Human gonadotropin-releasing hormone receptor (GnRHR) small molecule agonists, calcium flux assay in GnRHR-HEK293 cells (AID 1920063); also: nearly all actives have a fitted effect of over 35% in size
Outline: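 Stable human GnRHR HEK293 line. 18 h plating, then calcium dye for 1 h at 37 C. Agonist-mode compound addition from DMSO stocks; fluorescence monitored 3 min.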

[4] = G protein-coupled receptor (GPCR) small molecule agonists, calcium flux assay: HEK293 wild type cell line counter screen (AID 1920065)
Outline: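 Following 18 h incubation at 37 C/5% CO2, plates got calcium dye for 1 h; compounds, ATP or DMSO were then pinned in and fluorescence followed kinetically (480/540 nm).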

[5] = p53 small molecule agonists, cell-based qHTS assay with human liver microsomes (AID 1963577);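 also: p53 response element beta-lactamase reporter cells with liver microsomes plus NADPH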
Outline: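 In this qHTS, p53 response-element beta-lactamase cells receive test compound together with a microsome/NADPH activating system (0.5 mg/mL final each) and are incubated 16 h at 37 C before LiveBLAzer fluorescence detection.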

[6] = p53 small molecule agonists, cell-based qHTS assay with rat liver microsomes (AID 1963578)
Outline: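 Agonist mode in p53RE-bla reporter cells, with compounds co-incubated 16 h at 37 C alongside 0.5 mg/mL rat liver microsomes and 0.5 mg/mL NADPH (final), followed by a 2 h LiveBLAzer detection step.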

[7] = p53 small molecule agonists, cell-based qHTS assay with human liver microsomes: qHTS cell viability counter screen (AID 1963579); also: nearly all actives have a fitted effect of over 45% in size
Outline: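 Metabolically activated exposure: compounds, human liver microsomes and NADPH (0.5 mg/mL final apiece) were added to p53RE-bla cells seeded 5 h earlier, left 16 h at 37 C, and then assessed for viability by CellTiter-Glo luminescence.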

[8] = p53 small molecule agonists, cell-based qHTS assay with rat liver microsomes: qHTS cell viability counter screen (AID 1963580); also: nearly all actives have a fitted effect of over 45% in size; also: potency is read from the fitted curve at half-maximal effect
Outline: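 Cytotoxicity counter screen: intracellular ATP read by CellTiter-Glo luminescence in the p53 reporter wells. HCT-116 p53RE-bla cells were treated for 16 h at 37 C alongside rat liver microsomes and NADPH, each 0.5 mg/mL final.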

[9] = p53 small molecule agonists, cell-based qHTS assay (AID 1963582; active = well fitted activation curve with a large enough effect in the signal ratio in the repeat runs, not every such curve was filed as active; the % refers to the signal ratio)
Outline: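 Measured: fluorescence from cleaved LiveBLAzer substrate. System: p53RE-bla cells, 16 h compound treatment at 37 C, 2 h substrate step at room temperature.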

[10] = molecular target: 5-hydroxytryptamine receptor 2A (Homo sapiens) (UniProt P28223); experiment: 5-hydroxytryptamine receptor 2A (HTR2A) small molecule agonists, cell-based qHTS assay (AID 1963587); also: nearly all actives have a fitted effect of over 30% in size
Outline: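 Kinetic calcium-flux fluorescence (2 min, 1 sec intervals) after compound addition in agonist mode. HTR2A-CHO cells were cultured 18 h, then dye-loaded 1 h at 37 C.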

[11] = molecular target: Muscarinic acetylcholine receptor M1 (Homo sapiens) (UniProt P11229); experiment: Cholinergic receptor muscarinic 1 (CHRM1) small molecule antagonists, cell-based qHTS assay (AID 1963588); also: nearly all actives have a fitted effect of over 40% in size
Outline: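 Compounds were tested at 15 concentrations in three independent runs. Dye-loaded CHRM1-CHO cells were exposed 5 min at room temperature before stimulation by acetylcholine added at 50nM. Intracellular calcium was read kinetically on FDSS for 3 min.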

[12] = molecular target: Muscarinic acetylcholine receptor M1 (Homo sapiens) (UniProt P11229); experiment: Cholinergic receptor muscarinic 1 (CHRM1) small molecule agonists, cell-based qHTS assay (AID 1963589); also: nearly all actives have a fitted effect of over 35% in size
Outline: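 Kinetic fluorescence (1 s intervals) of calcium-sensitive dye in human M1 CHO cells after compound addition; cells pre-incubated 18 h at 37 C/5% CO2 and dye-loaded 1 h.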

[13] = cAMP Responsive Elements (CRE) small molecule agonists, cell-based qHTS assay (AID 1963590)
Outline: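 Test agents in DMSO were incubated 3 h at 37 C/5% CO2 with CRE-bla HEK 293T cells seeded 18 h earlier; LiveBLAzer B/G FRET substrate was added and read after 2 h at room temperature.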

[14] = cAMP Responsive Elements (CRE) small molecule antagonists, cell-based qHTS assay (AID 1963591; active = well fitted inhibition curve with a large enough effect in the signal ratio in the repeat runs, not every such curve was filed as active; the % refers to the signal ratio)
Outline: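 Reporter line CRE-bla HEK 293T in dialyzed-FBS DMEM; cells preincubated 18 h, treated 3 h with compound plus NKH477 (0.25 uM final); LiveBLAzer FRET, 2 h RT.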

[15] = molecular target: Beta-2 adrenergic receptor (Homo sapiens) (UniProt P07550); experiment: Adrenergic beta2 receptor (ADRB2) small molecule antagonists, cell-based qHTS assay (AID 1963592); also: series mostly up to about 92 µM; nearly all actives have a fitted effect of over 50% in size
Outline: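 Assay format: CHO-ADRB2 cells, 18-20hr seeding at 37C/5% CO2, then compound plus 1nM isoproterenol agonist mix for 0.5hr RT. Homogeneous time-resolved fluorescence cAMP detection after 1hr, expressed as 665/615 nm ratio.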

[16] = molecular target: D(2) dopamine receptor (Homo sapiens) (UniProt P14416); experiment: Dopamine D2 receptor (DRD2) small molecule agonists, cell-based qHTS assay (AID 1963594); also: nearly all actives have a fitted effect of over 35% in size
Outline: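 cAMP accumulation in DRD2-HEK293 cells measured by HTRF after 1 h detection; compounds added 10 min before NKH477 (200nM […]) forskolin-analogue stimulation, 30 min at room temperature, with Ro20-1724 present at 0.1 mM final.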

[17] = molecular target: D(2) dopamine receptor (Homo sapiens) (UniProt P14416); experiment: Dopamine D2 receptor (DRD2) small molecule antagonists, cell-based qHTS assay (AID 1963595; active = well fitted inhibition curve with a large enough effect in the signal ratio in the repeat runs, with a control signal flat; the % refers to the signal ratio; also: potency is read from the fitted curve at half-maximal effect)
Outline: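 DRD2-HEK293; 0.1 mM Ro20-1724; cpd 10 min RT; NKH477 200 nM + quinpirole 12 nM, 30 min RT; HTRF cAMP (cAMP-d2/anti-cAMP cryptate), 665/620 nm ratio after 1 h.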

[18] = p53 small molecule agonists, cell-based qHTS assay: qHTS cell viability counter screen (AID 1963581); also: nearly all actives have a fitted effect of over 45% in size
Outline: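 qHTS counter screen: 16 h compound exposure at 37 C of p53RE-bla HCT-116 cells (4,000 per well, seeded 5 h prior), cell viability by ATP luminescence.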

[19] = molecular target: 5-hydroxytryptamine receptor 2A (Homo sapiens) (UniProt P28223); experiment: 5-hydroxytryptamine receptor 2A (HTR2A) small molecule antagonists, cell-based qHTS assay (AID 1963586); also: nearly all actives have a fitted effect of over 45% in size
Outline: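 CHO cells stably expressing human HTR2A were plated for 18 h at 37 C, then loaded with calcium dye for 1 h. Compounds were preincubated 5 min at room temperature before DOI (4 nM solution) was added. Kinetic fluorescence was read for 3 min.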

[20] = molecular target: Beta-2 adrenergic receptor (Homo sapiens) (UniProt P07550); experiment: Adrenergic beta2 receptor (ADRB2) small molecule agonists, cell-based qHTS assay (AID 1963593);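 also: CHO cells stably overexpressing human ADRB2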
Outline: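 CHO cells stably over-expressing ADRB2 were plated overnight at 37C, then dosed with compounds plus a stimulation mix containing 100uM IBMX and 25uM Ro-20-1724 for 0.5hr at room temperature. cAMP was measured by HTRF competition, 1hr.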

Measured: Potency

D(2) dopamine receptor (Homo sapiens), sequence (P14416 whole entry, looked up): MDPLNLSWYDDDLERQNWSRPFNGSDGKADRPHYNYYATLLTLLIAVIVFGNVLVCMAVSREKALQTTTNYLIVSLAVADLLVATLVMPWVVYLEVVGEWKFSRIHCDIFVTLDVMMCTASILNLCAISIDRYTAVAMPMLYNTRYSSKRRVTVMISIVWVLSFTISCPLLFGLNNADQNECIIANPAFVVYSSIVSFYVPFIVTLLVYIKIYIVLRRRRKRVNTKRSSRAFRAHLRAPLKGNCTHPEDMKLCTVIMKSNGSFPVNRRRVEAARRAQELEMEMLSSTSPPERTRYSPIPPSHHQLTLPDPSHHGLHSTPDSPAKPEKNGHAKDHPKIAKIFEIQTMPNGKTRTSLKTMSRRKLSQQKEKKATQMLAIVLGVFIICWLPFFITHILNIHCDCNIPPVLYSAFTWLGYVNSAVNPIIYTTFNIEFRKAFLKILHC
Muscarinic acetylcholine receptor M1 (Homo sapiens), sequence (P11229 whole entry, looked up): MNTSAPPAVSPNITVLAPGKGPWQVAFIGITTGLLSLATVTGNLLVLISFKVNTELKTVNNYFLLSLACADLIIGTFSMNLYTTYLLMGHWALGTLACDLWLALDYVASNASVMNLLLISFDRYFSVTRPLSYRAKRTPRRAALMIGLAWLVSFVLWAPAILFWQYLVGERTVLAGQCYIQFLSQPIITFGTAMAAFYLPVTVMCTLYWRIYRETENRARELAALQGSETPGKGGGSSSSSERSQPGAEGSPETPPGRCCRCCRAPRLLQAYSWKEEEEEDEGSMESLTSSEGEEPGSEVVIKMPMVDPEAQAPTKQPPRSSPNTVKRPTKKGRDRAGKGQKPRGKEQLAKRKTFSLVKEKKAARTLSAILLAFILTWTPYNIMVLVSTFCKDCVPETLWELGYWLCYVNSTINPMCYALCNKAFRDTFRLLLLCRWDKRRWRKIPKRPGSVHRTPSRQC
Beta-2 adrenergic receptor (Homo sapiens), sequence (P07550 whole entry, looked up): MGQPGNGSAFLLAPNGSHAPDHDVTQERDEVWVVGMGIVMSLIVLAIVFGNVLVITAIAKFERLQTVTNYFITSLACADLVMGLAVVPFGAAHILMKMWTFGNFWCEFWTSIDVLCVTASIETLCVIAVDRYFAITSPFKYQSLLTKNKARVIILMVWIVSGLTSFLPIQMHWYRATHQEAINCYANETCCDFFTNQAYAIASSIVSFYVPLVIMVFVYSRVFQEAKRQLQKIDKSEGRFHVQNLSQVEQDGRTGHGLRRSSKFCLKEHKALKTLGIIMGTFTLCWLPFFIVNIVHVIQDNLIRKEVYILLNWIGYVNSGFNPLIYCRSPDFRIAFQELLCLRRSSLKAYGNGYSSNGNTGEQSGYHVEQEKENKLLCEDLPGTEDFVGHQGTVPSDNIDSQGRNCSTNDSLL
5-hydroxytryptamine receptor 2A (Homo sapiens), sequence (P28223 whole entry, looked up): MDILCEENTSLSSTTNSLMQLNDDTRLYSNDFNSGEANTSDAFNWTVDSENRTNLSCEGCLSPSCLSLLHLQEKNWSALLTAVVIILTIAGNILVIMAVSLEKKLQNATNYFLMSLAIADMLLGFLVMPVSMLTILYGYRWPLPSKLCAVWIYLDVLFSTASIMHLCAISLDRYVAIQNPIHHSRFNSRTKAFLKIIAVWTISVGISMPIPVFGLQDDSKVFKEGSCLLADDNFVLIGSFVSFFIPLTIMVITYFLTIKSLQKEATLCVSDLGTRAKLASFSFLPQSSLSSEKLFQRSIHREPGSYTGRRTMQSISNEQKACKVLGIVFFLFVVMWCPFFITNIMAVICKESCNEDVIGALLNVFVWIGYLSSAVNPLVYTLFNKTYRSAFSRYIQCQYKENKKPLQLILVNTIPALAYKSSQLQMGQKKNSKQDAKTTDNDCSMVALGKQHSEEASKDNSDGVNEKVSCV
Gonadotropin-releasing hormone receptor (Homo sapiens), sequence (P30968 whole entry, looked up): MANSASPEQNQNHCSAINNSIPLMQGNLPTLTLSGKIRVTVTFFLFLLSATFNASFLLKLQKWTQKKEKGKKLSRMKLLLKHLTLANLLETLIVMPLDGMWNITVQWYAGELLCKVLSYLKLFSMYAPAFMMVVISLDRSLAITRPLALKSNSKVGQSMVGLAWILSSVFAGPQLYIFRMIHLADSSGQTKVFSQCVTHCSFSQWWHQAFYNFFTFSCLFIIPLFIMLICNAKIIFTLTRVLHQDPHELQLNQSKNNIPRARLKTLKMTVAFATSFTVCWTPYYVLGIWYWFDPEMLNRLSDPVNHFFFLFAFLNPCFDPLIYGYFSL

C=C(C)C(=O)OCCN(CC)CC
not listed: [18] | [19] | [20]
inactive: all other assays above

O=C(/C=C/c1ccc(O)c(O)c1)O[C@@H]1C[C@](O)(C(=O)O)C[C@@H](O)[C@H]1O
not listed: [9] | [15] | [17] | [20]
inactive: all other assays above

COc1ccc(C(=O)Nc2ccccc2)cc1[N+](=O)[O-]
not listed: [13] | [14] | [16] | [19] | [20]
inactive: all other assays above

CCCCCCCCCCCC[N+](C)(C)CCCCCCCCCCCC
active: [1] 24.3 µM | [8] 40.8 µM | [17] 43.3 µM
not listed: [9] | [13] | [14] | [20]
inactive: all other assays above

CC[C@H](NC(=O)c1cc(F)ccc1NS(=O)(=O)c1cccc2cccnc12)c1ccccc1
not listed: [13] | [14] | [15] | [20]
inactive: all other assays above

CC(C(=O)O)c1ccc(-c2ccccc2)c(F)c1 (configuration not stated)
not listed: [9] | [10] | [11] | [12] | [13] | [14] | [19] | [20]
inactive: all other assays above

OC1(c2ccccc2)CCNCC1
not listed: [13] | [14] | [17]
inactive: all other assays above

CCOC(=O)CC#N
not listed: [13] | [20]
inactive: all other assays above

C=C(C)C1CCC(C)CC1O (configuration not stated)
active: [8] 1.62 µM
not listed: [16] | [18] | [20]
inactive: all other assays above

CCCCCCCC/C=C\CCCCCCCCCCCC(=O)O
not listed: [18] | [20]
inactive: all other assays above

CCCCN1CCCC[C@H]1C(=O)Nc1c(C)cccc1C
not listed: [10] | [11] | [12] | [13] | [14] | [19]
inactive: all other assays above

C[C@@H]1C[C@H]2[C@@H]3CCC4=CC(=O)C=C[C@]4(C)[C@@]3(F)[C@@H](O)C[C@]2(C)[C@@]1(O)C(=O)CO
not listed: [10] | [11] | [12] | [14] | [18] | [19] | [20]
inactive: all other assays above

Cc1cc(C)c(NC(=O)CN(CC(=O)O)CC(=O)O)c(C)c1Br
not listed: [13] | [16]
inactive: all other assays above

CCOC(=O)c1cnc2c(cnn2CC)c1NN=C(C)C
not listed: [14] | [19] | [20]
inactive: all other assays above

C#CC(O)CCCCC (configuration not stated)
not listed: [18]
inactive: all other assays above

CCC1(C)C(=O)N(Cl)C(=O)N1Cl (configuration not stated)
not listed: [14] | [20]
inactive: all other assays above

NS(=O)(=O)c1cc(-c2nn[nH]n2)c(NCc2cccs2)cc1Cl
not listed: [14] | [17] | [18] | [19]
inactive: all other assays above
